# An excerpt weighted towards active compounds, which were near 2.3% of everything screened.
# MEKK2 WT-MEK5: modulators of MEK5 binding to wildtype MEKK2, primary screen, biochemical, multiplex bead flow cytometry, Alexa488-MEK5. Alexa488-MEK5 binding to MEKK2 WT; actives lie on both sides. AID 1531, 2009. binding response (% of control), % at 10 µM. Mitogen-activated protein kinase kinase kinase 2 (Homo sapiens), Q9Y2U5. actives 1.1% (n = 290,000); in the data active = binding response below about 67% or above about 130%
# MEKK2mut PB1 HTS: MEK5 binding signal on mutant MEKK2 PB1, primary screen, biochemical, multiplex bead flow cytometry, Alexa488-MEK5; percent response, % at 10 µM; Alexa488-MEK5 binding to MEKK2 mutant; actives 0.35% (n = 290,000); in the data active = percent response above about 24%, passing the limit was not always enough
# MEKK3 PB1 HTS: modulators of MEKK3-MEK5 PB1 binding, primary screen, biochemical, wildtype MEKK3, multiplex bead flow cytometry, Alexa488-MEK5. Mitogen-activated protein kinase kinase kinase 3 (Homo sapiens), Q99759. bead-based flow cytometry, Alexa488-MEK5 binding to MEKK3; actives lie on both sides; 0 = blocked by unlabeled MEK5, 100 = vehicle. binding response (% of control), % at 10 µM. actives 1.4% (n = 290,000). AID 1529, 2009;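 active = binding response more than 3 SD above or below the average of its plate-row segment, actives on both sides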;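 note: Alexa488 bead fluorescence after subtracting the streptavidin-only scavenger bead signal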
# UBC13 polyUb: UBC13 polyubiquitin chain formation inhibitors, primary screen, biochemical, TR-FRET, uHTS; Ubiquitin-conjugating enzyme E2 N (Homo sapiens), P61088; actives 0.47% (n = 330,000); inhibition, % at 20 µM; in the data active = inhibition above about 45%, passing the limit was not always enough
# Target sequence (P61088 whole entry, looked up): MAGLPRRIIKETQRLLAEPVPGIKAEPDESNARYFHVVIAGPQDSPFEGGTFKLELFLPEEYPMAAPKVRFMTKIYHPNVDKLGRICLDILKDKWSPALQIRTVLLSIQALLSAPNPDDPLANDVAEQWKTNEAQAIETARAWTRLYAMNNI
# Hits are given with their value; - = inactive; . = no result shown; [ ] = another dose, or the depositor's remark.
SMILES,MEKK2 WT-MEK5,MEKK2mut PB1 HTS,MEKK3 PB1 HTS,UBC13 polyUb
Cc1ccc(NC(=S)N/N=C/c2c(C)[nH]c3ccccc23)cc1,38,-,-,-
COc1cc2c(cc1OC)C(C)N(C(=O)c1cc3c(=O)oc4ccc(C)cc4c3s1)CC2 (configuration not stated),-,-,-,46.7
Cc1ccc(-n2c(-c3ccc(Br)cc3)c[n+]3c2CCc2ccc4cccnc4c2-3)cc1,153.0,-,-,.
CCn1c(C)c(C)c2cc(C(=O)NCCCN3CCCCC3)ccc21,1.0,31.0,-,-
CCCn1c(SCC(=O)NCCc2ccccc2)nnc1-c1ccco1,-,-,-,-
Cc1cccc(NC(=O)COc2ccc(-c3nn(C)c(=O)c4ccccc34)cc2)c1,-,-,-,-
COc1ccc(-c2cc(C(F)(F)F)c3c(N)c(C(=O)NCCSC)sc3n2)cc1,-,-,-,-
Cc1ccc(-n2nc3c(=O)n(CCCC(=O)NCc4ccccc4Cl)nc(C)c3c2C)cc1,-,-,-,-
CC[n+]1c(/C=C/c2ccc(N(C)C)cc2)ccc2ccccc21,4.0,-,-,.
O=C(NCc1ccccc1Cl)C1CCC(CNc2nc(=S)[nH]c3ccccc23)CC1 (configuration not stated),14.0,-,-,-
Cc1ccc(OC(C)C(=O)N(C)Cc2ccccc2)c([N+](=O)[O-])n1 (configuration not stated),-,-,-,-
CCOc1cccc2sc(N(CCCN(C)C)C(=O)c3ccc(S(=O)(=O)N(C)c4ccccc4)cc3)nc12,-,-,-,-
COc1ccc(CN2CCNC(=O)C2CC(=O)NC2CCCCCCC2)cc1C (configuration not stated),-,28,-,-
CCOc1ccc2nc(N(CCN(CC)CC)C(=O)/C=C/c3cccs3)sc2c1,157.0,-,-,-
CN(C)c1ccc(/C=C2\CCC/C(=C\c3ccccc3)C2=O)cc1,15.0,-,-,.
CCn1c(C)c(C)c2cc(C(=O)NCCCN3CCN(C)CC3)ccc21,-,-,-,-
CCN(CC)CCN(C(=O)c1cc2ccccc2cc1OC)c1nc2ccc(OC)cc2s1,148.0,26.0,-,-
Cc1[nH]c2ccc(C(=O)NCCCN3CCCC3)cc2c1C,-,-,-,-
Cc1nn(C)cc1C(C(=O)NC1CCCCC1)N(Cc1ccccc1Cl)C(=O)c1cnccn1 (configuration not stated),-,-,-,-
O=C1Nc2cc(C(=O)NCCN3CCCCCC3)ccc2S/C1=C\c1ccccc1,219.0,43.0,-,-
Cc1[nH]c2ccccc2c1/C=N/NC(=O)c1cccc(Br)c1,42,64,-,-
C#CCOCCOCCOCCNc1nc(N2CCN(C(=O)[C@H](CCCCN)n3cc([C@@H](N)C(C)CC)nn3)CC2)nc(N2CCN(C(=O)[C@H](CCCCN)n3cc([C@@H](N)CO)nn3)CC2)n1 (some centres not stated),-,-,-,46.3
C#CCOCCOCCOCCNc1nc(N2CCN(C(=O)[C@H](CCCCN)n3cc(C(N)COC(=O)C(F)(F)F)nn3)CC2)nc(N2CCN(C(=O)[C@H](CCCCN)n3cc(C(N)CC(C)C)nn3)CC2)n1 (some centres not stated),150.0,-,-,.
CCOC(=O)[C@@H]1[C@H]2COc3cc(OC)ccc3[C@H]2N2C(=O)N(c3ccc(C)cc3)C(=O)[C@@]12C,-,-,-,-
Oc1c(Cl)cc(Cl)cc1C1=NNC(c2ccc(Cl)cc2)C1 (configuration not stated),-,-,-,.
SMILES,MEKK2 WT-MEK5,MEKK2mut PB1 HTS,MEKK3 PB1 HTS,UBC13 polyUb
COc1cccc(CNCc2ccc(OC)cc2OC)c1,-,-,-,-
O=C(O)CCC(=O)Nc1ccc(Cc2ccc(NC(=O)CCC(=O)O)c(O)c2)cc1O,-,-,-,-
COc1ccc(C(CC(=O)O)N2C(=O)CCC2=O)cc1 (configuration not stated),-,-,-,-
CC1(C(=O)c2ccccc2)C2c3c(ccc4ccccc34)OC(=O)C21C(=O)N1CCOCC1 (configuration not stated),-,-,-,-
Oc1ccccc1-c1nc2c3ccccc3c3ccccc3c2[nH]1,-12.0,-,-,.
CCOc1ccc(/C=C2\SC(N3CCc4ccccc4C3)=NC2=O)cc1,-,-,-,-
CCOc1ccc(C2NC(=O)c3ccccc3O2)cc1OC (configuration not stated),-,-,-,-
Cc1ccc(NC(=S)N(CCCN2CCCC2)Cc2cccn2Cc2ccc(Cl)cc2)cc1Cl,317.0,-,-,-
O=C(N/N=C/c1cccs1)c1cccc(NC(=O)c2ccc(Cl)cc2)c1,-,-,132,-
CCCCN(C(=O)Cc1ccc2c(c1)OCCO2)c1c(N)n(CCC)c(=O)[nH]c1=O,.,.,.,-
O=C(NCCCN1CCCC1)C1CCN(C(=O)c2cc3sccc3n2Cc2ccc(F)cc2)CC1,168.0,28.0,-,-

# From PubChem BioAssay
